Legend:
Test in all cases: thermal shift delta Tm vs DMSO control; higher = stronger stabilization (binding)
Settings in all cases: 12.5 µM; protein concentration 2 µM
LOC_OS01G01410-cb001 = test system: LOC_OS01G01410-cb001
Outline: (§1)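 Rice kinase domain constructs, made in E. coli and purified, were placed in 96-well plates at 2 μM in 19.5 μl of 100 mM potassium phosphate pH 7.5, 150 mM NaCl, 10% glycerol and 5 × SYPRO Orange, with compound in DMSO. A temperature ramp from 25°C to 95°C at 0.05°C/s was used for differential scanning fluorimetry. The melting temperature shift is a triplicate mean compared with DMSO-only protein, derived from Boltzmann fits.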

LOC_OS01G02750-cb003 = test system: LOC_OS01G02750-cb003
Outline: as §1

LOC_OS01G10900-cb004 = test system: LOC_OS01G10900-cb004
Outline: as §1

LOC_OS01G13800-cb001 = test system: LOC_OS01G13800-cb001
Outline: as §1

LOC_OS01G14860-cb001 = test system: LOC_OS01G14860-cb001
Outline: as §1

LOC_OS01G21960-cb002 = test system: LOC_OS01G21960-cb002
Outline: as §1

LOC_OS01G39600-cb002 = test system: LOC_OS01G39600-cb002
Outline: as §1

LOC_OS01G48390-cb002 = test system: LOC_OS01G48390-cb002
Outline: as §1

LOC_OS01G51400-cb002 = test system: LOC_OS01G51400-cb002
Outline: as §1

LOC_OS01G52050-cb004 = test system: T1, LOC_OS01G52050-cb004
T1 sequence (whole entry): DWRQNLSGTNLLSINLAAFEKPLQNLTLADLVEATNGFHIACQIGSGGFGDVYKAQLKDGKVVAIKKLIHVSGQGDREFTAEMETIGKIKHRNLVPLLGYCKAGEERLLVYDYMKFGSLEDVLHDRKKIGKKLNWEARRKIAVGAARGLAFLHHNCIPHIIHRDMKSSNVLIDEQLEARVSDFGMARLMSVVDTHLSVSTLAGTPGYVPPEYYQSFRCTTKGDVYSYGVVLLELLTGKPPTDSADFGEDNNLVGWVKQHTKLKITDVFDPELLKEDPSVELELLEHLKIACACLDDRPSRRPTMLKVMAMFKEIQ
Outline: as §1
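Further: purified Escherichia coli-expressed rice kinase domain construct.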

SMILES	thermal shift delta Tm (LOC_OS01G01410-cb001) [°C]	thermal shift delta Tm (LOC_OS01G02750-cb003) [°C]	thermal shift delta Tm (LOC_OS01G10900-cb004) [°C]	thermal shift delta Tm (LOC_OS01G13800-cb001) [°C]	thermal shift delta Tm (LOC_OS01G14860-cb001) [°C]	thermal shift delta Tm (LOC_OS01G21960-cb002) [°C]	thermal shift delta Tm (LOC_OS01G39600-cb002) [°C]	thermal shift delta Tm (LOC_OS01G48390-cb002) [°C]	thermal shift delta Tm (LOC_OS01G51400-cb002) [°C]	thermal shift delta Tm (LOC_OS01G52050-cb004) [°C]
Cc1cc2c(F)c(Oc3ncnn4cc(OC[C@@H](C)OC(=O)[C@H](C)N)c(C)c34)ccc2[nH]1	1.74	0.78	0.61	0.4	0.52	0.54	0.75	0.96	-0.47	-0.05
CC#CC(=O)N1CCC[C@H]1c1nc(-c2ccc(C(=O)Nc3ccccn3)cc2)c2c(N)nccn12 [Acalabrutinib (ACP-196)]	0.74	0.55	0.53	0.19	0.36	0.47	0.15	0.22	-0.06	-0.21
Cn1cc(-c2ccc3ncc(Cc4ccc5ncccc5c4)n3n2)cn1	0.75	0.95	6.36	0.22	0.23	0.62	0.86	1.24	0.47	0.62
O=C(Nc1nccs1)C(c1cc(F)ccc1O)N1Cc2ccccc2C1=O (stereo not given)	0.29	0.35	0.25	-0.01	0.4	0.48	-0.23	-0.1	-0.02	-0.31
CO[C@H]1CC[C@H](N2C(=O)CNc3ncc(-c4ccc(C(C)(C)O)nc4)nc32)CC1	0.1	-0.2	-0.9	0.15	0.82	1.01	-1.7	-0.27	0.12	-1.81
COc1cc(C(=O)N2CCC(N3CCN(C)CC3)CC2)ccc1Nc1ncc2c(n1)N(C)c1ccccc1C(=O)N2C	0.19	0.47	2.12	0.41	-0.08	-0.12	-0.15	0.42	-0.06	-0.4
COc1ccc(-c2ccc3c(N4CCOCC4)nc(N4C[C@@H](C)O[C@@H](C)C4)nc3n2)cc1CO	0.64	0.68	0.83	-0.38	0.08	-0.07	-0.02	-0.04	-0.03	0.27
O=C1NC(=O)C(c2ccccc2[N+](=O)[O-])=C1Nc1ccc(O)c(Cl)c1	0.62	-1.98	0.16	0.72	0.92	1.43	-0.46	0.67	0.04	-0.24
CS(=O)(=O)c1ccc(-c2cnc(N)c(C(=O)Nc3ccccc3)n2)cc1	1.64	0.51	0.6	0	5.11	1.15	1.65	0.08	0.3	0.77
CC(C)(C)c1cnc(CSc2cnc(NC(=O)C3CCNCC3)s2)o1	1.11	10.9	3.68	0.5	5.74	0.34	0.92	6.3	0.67	0.49
N#Cc1ccc(-c2c(-c3ncn[nH]3)sc(N3CCOCC3)c2C#N)c(F)c1	0.3	0.97	4.91	0.46	0.41	1.16	0.28	0.62	0.12	0.29
Cc1ncc(-c2ccnc(Nc3ccc(S(C)(=O)=O)cc3)n2)n1C(C)C	2.46	2.34	0.85	0.21	7.5	2.32	2.92	0.66	0.48	4.34
Cc1cc(C)c(/C=C2\C(=O)Nc3ccccc32)[nH]1 [Semaxanib (SU5416)]	2.4	1.81	0.7	-0.49	0.24	1.45	0.58	1.2	0.58	1.59
CC1=C(C(=O)Nc2cc3cn[nH]c3cc2F)C(c2ccc(C(F)(F)F)cc2)CC(=O)N1 (stereo not given)	0.57	-0.19	0.11	0.54	0.16	0.33	-0.15	-0.18	-0.23	0
CCCNC(=O)c1cn2ncnc(Nc3cc(C(=O)NC4CC4)ccc3C)c2c1C	0.17	0.08	-0.05	-0.27	0.01	-0.06	0.07	-0.01	0.04	0.26
COc1ccccc1-c1cc(Nc2cccc(CS(N)(=O)=O)c2)ncn1	0.57	1.83	-0.11	0.56	1.07	1.02	-0.27	0.79	0.36	0.9
COCCOc1cnc2ccn([C@H](C)c3nnc4c(F)cc(-c5cnn(C)c5)cn34)c(=O)c2c1	0.44	0.28	0.34	-0.27	0.15	0.42	-0.26	0.28	0.32	0.4
CCc1cncnc1N1CCN(Cc2nc3ccc(C(F)(F)F)cc3[nH]2)CC1	0.68	1.15	0.36	0.07	0.3	0.83	-0.18	0.61	0.42	0.17
O=C(O)c1ccc(Nc2ncc3c(n2)-c2ccc(Cl)cc2C(c2c(F)cccc2F)=NC3)cc1	1.36	-0.24	-0.28	0.41	0.03	-0.02	0.1	0.02	-0.16	0.07
FC(F)c1nc2ccccc2n1-c1nc(N2CCOCC2)nc(N2CCOCC2)n1	0.85	0.92	0.18	0.89	-0.06	0.23	0.94	0.8	0.35	0.72

From the supplement of paper PMC9694430
